# Results from the supplement of paper PMC8540655.
# Values without a mark were called inactive.
# System: Aedes aegypti larvae
# Assay: larval motility relative to same well at 0 h (fraction); higher = more motile (less active compound), active = 0.4 or less
# Conditions: 10 µM
# Method in brief: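 Each 96-well plate held about 10 Aedes aegypti larvae per well in 100 µL, along with solvent and larvicide control wells. Compounds were present at 10 µM with 1% v/v DMSO, and INVAPP recorded 200-frame movies at 100 ms intervals at 0, 2 and 24 h. Relative motility divides each well's score by its baseline score from the first recording, with the median taken across independent larval batches, of which there were three.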
SMILES,larval motility (2 h),larval motility (24 h)
CONC(=N)c1ccc(-c2ccc(-c3ccc(C(=N)NOC)cc3)o2)cc1,0.699,2.2
O=C1CCC(N2C(=O)c3ccccc3C2=O)C(=O)N1 (configuration not stated),1.17,1.13
NNC(=O)c1ccncc1,0.924,0.744
CC(C)Nc1nc2cc(Cl)c(Cl)cc2n1[C@H]1O[C@@H](CO)[C@H](O)[C@@H]1O,1.1,0.602
CCc1nc(N)nc(N)c1C#CCc1ccccc1,0.589,0.658
CCOc1noc2cc(OCCC3CCN(c4ccc(C)nn4)CC3)ccc12,0.793,1.06
O=C(Nc1ccc(-c2ccccc2)cc1)C1=C(O)C(Cc2ccccc2)OC1=O (configuration not stated),0.886,0.946
O=C(NCCN1CCCCC1)c1cccc(C(F)(F)F)c1,0.912,1.4
Cc1ncc([N+](=O)[O-])n1CC(O)CN1CCOCC1 (configuration not stated),1.3,0.789
C[C@H]1COc2c(N3CCN(C)CC3)c(F)cc3c(=O)c(C(=O)O)cn1c23,0.447,0.712
O=C1NC(=O)C(Br)=C1Br,0.672,0.484
CN1CCN(c2ccc3[nH]c(-c4ccc5[nH]c(-c6ccc(O)cc6)nc5c4)nc3c2)CC1,0.732,1.11
O=C(/C(=C/c1ccc(Cl)cc1Cl)n1ccnc1)c1ccc(Cl)cc1,0.446,1.04
CCCCCCCc1[nH]c2ccccc2c(=O)c1O,0.74,0.565
Fc1ccc(-n2cc(Cn3c(-c4cccc(F)c4)nc4ccccc43)nn2)cc1,0.761,0.415
COCCn1cnc2c(=O)[nH]c(Nc3ccccc3)nc21,0.921,0.552
CS(=O)(=O)c1ccc(Oc2ccc(Cl)cc2)cc1,0.907,1.02
CC(C)(C)c1ccc(OCCn2nc(C(=O)O)c3ccccc3c2=O)cc1,2.82,3.46
CC(=O)N[C@H](C)C(=O)N[C@H](Cc1ccccc1)C(=O)O,0.496,0.597

SMILES,larval motility (2 h),larval motility (24 h)
O=C(c1ccc(F)cc1)N1CCN2C(=O)c3ccccc3C12c1ccccc1 (configuration not stated),1.12,0.984
CC(C)(C)c1ccc(C(=O)NC(=O)N2CCCc3ccccc32)cc1,0.973,0.629
O=C(O)c1ccc(-c2ccc(O[C@H]3O[C@H](CO)[C@@H](O)[C@H](O)[C@@H]3O)cc2)cc1,0.798,1.22
OCCCCn1cnc2c(O)nc(NCc3ccc(Cl)c(Cl)c3)nc21,0.982,0.79
C[C@@H](O)[C@H](N)C(=O)NS(=O)(=O)c1cccc(-c2ccc3[nH]ncc3c2)c1,0.665,0.913
CN(C)CCNC(=O)c1cccc2cccnc12,0.941,0.825
Cc1c(N)cccc1Cn1ccc(OCCc2cccs2)cc1=O,0.953,0.875
Cc1ccc(NC(=O)c2cc(Cl)ccc2O)cc1,0.656,0.616
O=C(c1ccccc1)N1CCN(c2ccccc2NC(=O)C(Cl)(Cl)Cl)CC1,1.33,0.669
CCCCc1ccc(-c2cc(C(=O)O)cc(-c3ccc(Cl)cc3)n2)cc1,0.642,0.563
Nc1nc(N)c2c(Sc3ccccc3)cccc2n1,1.24,0.982
N#CCN1C(=O)COc2cc(F)c(N3C(=O)c4ccccc4C3=O)cc21,0.915,1.91
CN(C/C=C/C#CC(C)(C)C)Cc1cccc2ccccc12,0.66,0.879
O=C(/C=C/n1cnc(-c2cc(C(F)(F)F)cc(C(F)(F)F)c2)n1)NNc1cnccn1,0.908,1
CN(C)c1[nH]c(=O)ncc1F,1.24,1.3
O=[N+]([O-])c1ccc2c(CCc3c[nH]c4ccccc34)c[nH]c2c1,1.12,0.813
Cc1nc(-c2ccc(C3N(C)c4ccc(F)cc4C(=O)N3c3ccccc3)s2)cs1 (configuration not stated),0.613,0.822
NC(=O)c1c(N)sc2c1CCCCC2,0.947,1.32
Clc1ccc(Cn2c(CN3CCCC3)nc3ccccc32)cc1,1.09,1.28

SMILES,larval motility (2 h),larval motility (24 h)
NC(=O)[C@@H]1CC[C@@H]2CN1C(=O)N2OS(=O)(=O)O,1.06,1.3
Nc1nc(=O)c(Br)c(-c2cccc(Cl)c2)[nH]1,0.895,0.972
CNCC(=O)OCc1cccnc1N(C)C(=O)OC(C)[n+]1cnn(C[C@](O)(c2cc(F)ccc2F)[C@@H](C)c2nc(-c3ccc(C#N)cc3)cs2)c1 (some centres not stated),1.02,0.736
C[C@@H](NC(=O)c1cccc(-c2c[nH]c(-c3cc4ccccc4cn3)n2)c1)c1ccc(F)cc1,0.628,0.997
COC(=O)Nc1nc2cc(S(=O)c3ccccc3)ccc2[nH]1 (configuration not stated),0.769,0.934
Oc1cc(-c2cccc3ccccc23)[nH]n1,0.626,0.554
CC(=O)N1c2ccccc2NC2=C(C(=O)CC(C)(C)C2)C1c1ccc(OCc2ccccc2)cc1 (configuration not stated),1.49,1.55
O=C1[C@H](CC[C@H](O)c2ccc(F)cc2)[C@@H](c2ccc(O)cc2)N1c1ccc(F)cc1,0.873,1.08
C[C@@H]1O[C@@H]1P(=O)(O)O,0.617,0.856
CC[C@@H]1C(=O)OC[C@@H]1Cc1cncn1C,1.22,0.972
COc1cc(Cc2cc(N)nc(N)n2)cc(OC)c1OC,0.774,1.44
O=C(N[C@H](CCS)C(=O)N[C@H](Cc1ccccc1)C(=O)O)c1cc2ccccc2[nH]1,1.47,1.56
CN(C(=O)C1(c2ccc(Cl)cc2)CCC1)c1ccccc1,1.1,1.21
COc1cc(C(C(=O)NC2CCCCC2)N(C(=O)Cc2c[nH]c3ccccc23)c2ccc(C(C)C)cc2)cc(OC)c1OC (configuration not stated),1.42,1.32
Oc1ccc(NCc2ccccc2OCc2ccccc2)cc1,0.844,1.62
O=C(Nc1ccc(Cl)c(C(F)(F)F)c1)C(CCCl)C(=O)Nc1ccc(Cl)c(C(F)(F)F)c1,0.848,0.397 (active)
O=C1C=C(c2ccccc2)S(=O)(=O)c2ccccc21,0.748,1.01
COc1ccc(C)cc1NC(=O)c1ccc(S(=O)(=O)N2CCCCC2)cc1,1.12,1.26
